# Test results reported in ChEMBL document CHEMBL3433997, “St. Jude Leishmania screening dataset” (2016).
# Molecular target: Glucose transporter (Leishmania mexicana) (UniProt O61059)
# Test: ST_JUDE_LEISH: Cytotoxicity at 2uM final concentration against transgenic Leishmania Mexicana promastigotes LmGT2 that are glucose transport deficient and complemented with the L. Mexicana glucose transporter 2. Activity is measured by DNA content using SYBR green in vitro
# Assay type: functional
row,SMILES,inhibition [%]
1,O=C(Nc1ccc(C(F)(F)F)cc1)c1cccc(S(=O)(=O)NC2CCN(Cc3ccccc3)C2)c1 (stereo not given),3.95
2,Cc1cc(Br)c(OCCCON2C(=N)N=C(N)NC2(C)C)c(Br)c1,1.2
3,O=C(Nc1cccc(-c2ccc(-c3nc4ccccc4[nH]3)s2)c1)c1ccncc1,3.84
4,CC(=NNC(S)=Nc1ccccc1Cl)c1ccccn1,12.2
5,CC(=O)Nc1ccc(C(=O)Nc2ccc(-c3cccc(-c4nc5ccccc5[nH]4)c3)cc2)cn1,-0.56
6,Cc1cc(CNCCCCCNCc2cccc([N+](=O)[O-])c2)ccc1O,1.29
7,Cc1cc(C)c2c(c1)C(=NO)CCN2,-0.32
8,O=C(N[C@@H](Cc1ccccc1)C(=O)NC1CCCCC1)c1ccc(O)c(-c2ccc(Cl)c(Cl)c2)c1,-0.73
9,OCC(CO)(CO)NCc1ccc2c3c(cccc13)-c1ccccc1-2,8.44
10,CCCCCCCCCCNCC(O)c1ccc(O)c(C(=O)OC)c1 (stereo not given),0.52
11,COc1ccc2c(c1)OC(C)(C)CC2=NOS(=O)(=O)c1ccc(C)cc1,2
12,Cc1cc(C)c(C(=O)Nc2ccc3nc(C)cc(N)c3c2)c(C)c1,2.61
13,CCOC(=O)NC1=NC(C)(C)N(OCc2ccc(Cl)c(Cl)c2)C(NC(=O)OCC)=N1,2.54
14,O=C(N[C@H]1CCN(Cc2ccc(OC3CCN(Cc4ccccc4)CC3)c(Cl)c2)C1)c1ccc(Cl)c(Cl)c1,1.75
15,Cc1[nH]c(C)c(-c2ccc(-c3ccc(F)cc3)nc2)c(=O)c1Br,1.04
16,Cc1ccc(Cc2c[nH]c(NCCSCc3ccc(CN(C)C)s3)nc2=O)cn1,2.78
17,O=C(NCCN1CCCC1)c1ccc(-c2cccc(-c3nc4cc(F)ccc4[nH]3)c2)cc1,-0.53
18,CCn1c(-c2nonc2N)nc2cnc(Oc3cccc(NC(=O)c4ccc(OCCCN5CCCCC5)cc4)c3)cc21,6.29
19,CCc1cn2c3c(cc(C(=O)N[C@@H](Cc4ccccc4)[C@H](O)CNC(C)C)cc13)N(C)S(=O)(=O)C2,0.06
20,COc1cccc2c(N/N=C/c3cccc([N+](=O)[O-])c3)ccnc12,8.14

row,SMILES,inhibition [%]
1,COc1cc(NC(=O)c2ccc3oc4ccccc4c3c2)ccc1OCCN1CCCCC1,0.62
2,CC(Nc1ccc2c(c1)OCCO2)C(=O)Nc1cc(C(F)(F)F)ccc1N1CCOCC1 (stereo not given),6.63
3,Cc1ccc(NC(=O)Nc2ccc(Cn3ncc(N4CCCNCC4)c(Cl)c3=O)cc2)cc1,1.32
4,O=C(Nc1ccccc1)Nc1cccc(-c2nn3c(OCC4CCCCN4)cccc3c2-c2ccncc2)c1 (stereo not given),1.3
5,COc1ccc(-c2ccc(NC(=O)c3cccc(F)c3)cc2)cc1CNC(C)C,-2.2
6,Cc1cc(N(C)C)nc(Nc2ccc(NC(=O)COc3ccccc3)cc2)n1,-2.15
7,Cc1ccn2cc(-c3ccc(NC(=O)c4ccc(Br)o4)cc3)nc2c1,0.61
8,Cc1ncccc1C(=O)Nc1cccc(-c2cccc(-c3nc4cc(C(F)(F)F)ccc4[nH]3)c2)c1,-2.48
9,O=C(NCCCCN1CCC(c2ccc3c(c2OCCCO)CCCC3)CC1)c1ccc(-c2ccc(C(F)(F)F)cc2)c(CO)c1,-0.61
10,CN1CCN(Cc2ccc(-c3cc4nccc(Nc5ccc(Oc6ccccc6)cc5)c4cc3Cl)o2)CC1,2.69
11,COc1ccc(CNc2nc(NCCc3ccccc3)c3cc(OC)c(OC)cc3n2)cc1OC,2.54
12,CC(C)N(CCOc1ccc2c(c1)N(C(=O)Nc1cc(Br)cc(C(F)(F)F)c1)CC2)C(C)C,1.38
13,COc1cccc(-c2csc(C(=O)NC3CCCCN(Cc4ccc(C(C)(C)C)cc4)C3)c2)c1 (stereo not given),5.14
14,CC(C)Sc1nc2c(c(=O)n1CCc1ccccc1)C1(CCCC1)Cc1ccccc1-2,2.88
15,O=C(/C=C/c1ccc(Cl)c(Cl)c1)NCCCCCN1CCC(NC(=O)Nc2ccc(F)cc2F)CC1,1.33
16,COc1ccccc1N1CCN(CCCCNC(=O)c2ccc(NC(=O)c3cc(Cl)cc(Cl)c3)cc2)CC1,2.92
17,CC1CC(C)CN(CCCNc2ccc(C(=O)Nc3ccc(C(F)(F)F)cc3)cc2[N+](=O)[O-])C1 (stereo not given),1.47
18,COc1ccc(CCNCCCCCNCCCc2ccc(Cl)cc2)cc1OC,0.25
19,CCn1c(SCc2ccc(F)cc2)nc2sc3c(c2c1=O)CCN(C)C3,0.64
20,CC(C)(CNC(=O)[C@@H]1CCCN(Cc2ccc(Cl)cc2)C1)c1nc(-c2ccc(Cl)c(O)c2)c(-c2ccncc2)[nH]1,0.77
